# Laboratory results reported in PubChem BioAssay (EPA / NIEHS).
# Where “and” joins values, the source holds several entries; their conditions need not be identical. Identical values can stand only once. Results filed as inconclusive are left out. Calls of active or inactive are those of the source. The calls were made as follows: active = hit-call score of the fitted dose curve at least 0.9, where 1 is the maximum; inconclusive = response in the unintended direction; inactive = score below 0.9.
# Molecular target: Estrogen receptor (Homo sapiens) (UniProt P03372)
# Assay: ATG_ERa_TRANS: Attagene TRANS-FACTORIAL HepG2 Assay for human Estrogen Receptor alpha (ERa) (AID 2282970)
# Settings: HepG2 Attagene TRANS ERa GAL4 reporter, mRNA
# How it was run: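 Cells: HepG2, transiently transfected. Construct: GAL4-UAS reporter units regulated by exogenous NR-Gal4 chimeras. Time: 24 h. Detection: reporter mRNA by RT-PCR, capillary electrophoresis, fluorescence. Baseline: DMSO, upward fitting.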
# Estrogen receptor (Homo sapiens), sequence (P03372 whole entry, looked up): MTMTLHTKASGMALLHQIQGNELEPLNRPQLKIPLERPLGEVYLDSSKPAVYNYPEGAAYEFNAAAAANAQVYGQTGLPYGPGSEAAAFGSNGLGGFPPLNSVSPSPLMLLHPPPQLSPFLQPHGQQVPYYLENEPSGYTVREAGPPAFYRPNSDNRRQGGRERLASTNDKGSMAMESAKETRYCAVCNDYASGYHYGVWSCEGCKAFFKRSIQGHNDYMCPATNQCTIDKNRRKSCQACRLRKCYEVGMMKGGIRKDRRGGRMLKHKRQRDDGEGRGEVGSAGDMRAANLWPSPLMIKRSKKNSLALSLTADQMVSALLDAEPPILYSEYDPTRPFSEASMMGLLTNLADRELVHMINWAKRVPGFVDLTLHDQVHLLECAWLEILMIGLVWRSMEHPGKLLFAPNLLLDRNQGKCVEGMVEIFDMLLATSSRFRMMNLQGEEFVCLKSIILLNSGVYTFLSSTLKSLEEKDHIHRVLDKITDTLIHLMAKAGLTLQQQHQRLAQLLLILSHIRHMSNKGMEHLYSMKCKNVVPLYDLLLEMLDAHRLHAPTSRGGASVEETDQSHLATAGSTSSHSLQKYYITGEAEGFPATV
SMILES,AC50,outcome
NS(=O)(=O)C(F)(F)C(F)(F)C(F)(F)C(F)(F)C(F)(F)C(F)(F)C(F)(F)C(F)(F)F,25.8 µM (active) and 7.34 µM (active) and 5.15 µM (active),–
ClC1=C(Cl)[C@]2(Cl)[C@@H]3[C@H]4C[C@H]([C@@H]5O[C@H]45)[C@@H]3[C@@]1(Cl)C2(Cl)Cl,–,inactive
O=C(NC(=O)c1c(F)cccc1F)Nc1cc(Cl)c(OC(F)(F)C(F)F)c(Cl)c1,–,inactive
N#Cc1ccc(N(CC(N)=O)CC(F)(F)F)cc1C(F)(F)F,–,inactive
CC(c1ccc(O)cc1)(c1ccc(O)cc1)c1ccc(O)cc1,0.129 µM (active),–
ClC1=C(Cl)[C@]2(Cl)[C@@H]3[C@@H](Cl)[C@H]4O[C@H]4[C@@H]3C1(Cl)C2(Cl)Cl,–,inactive
c1ccc(-c2ccccc2)cc1,–,inactive
O=NN(c1ccccc1)c1ccccc1,23.6 µM (active),–
CCCN(CCC)N=O,–,inactive
Cc1cc(O)ccc1Cl,40.4 µM (active),–
CN(C)c1nc(=O)n(C2CCCCC2)c(=O)n1C,–,inactive
Cc1ccc(O)c(C)c1,–,inactive
C[C@]12CCC(=O)C=C1CC[C@@H]1[C@@H]2CC[C@]2(C)C(=O)CC[C@@H]12,65.1 nM (active) and 9.14 nM (active) and 9.25 nM (active),–
CCCCCCCCCC[N+](C)(C)CCCCCCCCCC,–,inactive
CC1=C2C[C@H]3[C@@H](CC=C4C[C@@H](O)CC[C@@]43C)[C@@H]2CC[C@]12O[C@@H]1C[C@H](C)CN[C@H]1[C@H]2C,–,inactive
Oc1ccc(Cl)cc1Cl,64 µM (active),–
